This experiment in a line: NCI Yeast Anticancer Drug Screen. Data for the rad50 strain (AID 155).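 Also: 0% = growth of vehicle-only cultures of the same strain.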 Conditions: S. cerevisiae rad50 strain growth inhibition, hits give high values. The procedure: Growth inhibition of yeast strains with defined genetic alterations is measured as a screen for potential anti-cancer activity. Selected strains with alterations in DNA damage repair or cell cycle control were exposed to compounds and growth inhibition was measured relative to vehicle treated controls. The strain used in this assay is rad50

Setting [1] is: at 5.0 µM (retest, dose inferred, filed as 0.5).
[2] abbreviates: at 50.0 µM (retest, dose inferred, filed as 5.0).

The panel holds about 79,000 compounds, 15% with a hit somewhere; the sample as a whole holds those more often. A number with no mark means an inactive call. Activity calls are given as the source filed them. Rule as the data show it: active = growth inhibition above about 70%; inactive = the rest.

As for `Cc1ccc(S(=O)(=O)/N=[Se](\C)c2ccccc2)cc1` (stereo unspecified), the growth inhibition by setting is: under setting [1], 16%; under setting [2], 94% (active); (at 50.0 µM) 93.7% (active).
For the compound `O=P(O)(Oc1ccccc1)Oc1ccccc1.[Ag]`, the growth inhibition is, setting by setting: under setting [1], 36%; under setting [2], 71% (active); (at 50.0 µM) 92.2% (active).
Regarding `O=C1N[C@H]2[C@H](O)[C@H](O)[C@@H](O)[C@H](O)[C@@H]2c2cc3c(c(O)c21)OCO3`, the growth inhibition reads like this: under setting [1], 12%; under setting [2], 70% (active); (at 50.0 µM) 69%.
In the case of `ClC(CN1CCCCC1)C(Cl)c1ccccc1` (stereo unspecified), the growth inhibition under setting [1] was 6%, the growth inhibition under setting [2] was 28% and the growth inhibition (at 50.0 µM) is 46.6%.
For `CCC[CH2][Sn]1([CH2]CCC)[O]C2C(O)OC(CO)C(O)C2[O]1` (stereo unspecified) the same measures were 84% (active), 99% (active) and 99% (active).
Take `CCC1(O)C(=O)OCc2c1cc1n(c2=O)Cc2cc3cc(C)ccc3nc2-1` (stereo unspecified): the growth inhibition was 94% (active) under setting [1], 83% (active) under setting [2] and 82.2% (active) (at 50.0 µM).
On to `C[CH2][Sn]([O][Sn]([Cl])([CH2]C)[c]1ccccc1)[c]1ccccc1` (stereo unspecified), for which the growth inhibition runs as follows: under setting [1], 10%; under setting [2], 97% (active); (at 50.0 µM) 81.5% (active).
Turning to `O=C(O)c1cccc2cccc(C(=O)O)c12.[Hg]`, the growth inhibition reads like this: under setting [1], 99% (active); under setting [2], 99% (active); (at 50.0 µM) 99.4% (active).
Take `O=c1ccc(N=Cc2ccc(N(CCCl)CCCl)cc2)ccc1O`: the growth inhibition reads like this: under setting [1], 94% (active); under setting [2], 93% (active); (at 50.0 µM) 96.2% (active).
As to `COc1cc(/C=C(\C)[N+](=O)[O-])cc(Br)c1O`, the growth inhibition is 0% under setting [1], 61% under setting [2] and 86.7% (active) (at 50.0 µM).
`CC(=O)O[C@H]1C(=O)O[C@@H]2C[C@H]3C(C)=CC(=O)[C@@H](O)[C@]3(C)[C@H]3[C@@]4(O)OC[C@]32[C@@H]1[C@@H](C)[C@H]4O`: the growth inhibition is, setting by setting: under setting [1], 21%; under setting [2], 86% (active); (at 50.0 µM) 81% (active).
For `COC1CC(OC2C(C)OC(OC3C(C)OC(OC4CCC5(C)C(=CCC6(O)C5CC(OC(=O)c5ccc(O)cc5)C5(C)C(O)(C(C)=O)CCC65O)C4)CC3OC)CC2OC)OC(C)C1O` (stereo unspecified) (tested in a mixture with another compound) the same measures were 1%, 68% and 45.9%.
Regarding `CC(C)(Cl)[N+](=O)[O-]`, the growth inhibition (at 50.0 µM) was -3.35%.
Consider `CC(=O)OC1(C)CC(C)C(=O)C(C(O)CC2CC(=O)NC(=O)C2)C1` (stereo unspecified), for which the growth inhibition (at 50.0 µM) was 92.8% (active).
`C[C@]12CCC(O)CC1=CC[C@@H]1[C@@H]2CC[C@]2(C)C(O)[C@H](n3ccnc3)C[C@@H]12` (stereo partly specified): for the setting “at 50.0 µM”, the growth inhibition is 30.1%.
Consider `Cc1ccc(CCl)c(O)c1`, for which, under “at 50.0 µM”, the growth inhibition is -25.7%.
Regarding `NC(=O)COc1ccc([As]=O)cc1` (stereo unspecified), the growth inhibition (at 50.0 µM) is -1.9%.

For the origin of these results see PubChem BioAssay (NCI).
